Compound activity deposited in PubChem BioAssay by Johns Hopkins Ion Channel Center.
Hits are enriched below; roughly 1.6% of the tested compounds scored in any of these assays.
KCNQ2 block: rat KCNQ2 potassium channel inhibitors, primary screen, cell-based, CHO-K1, FluxOR thallium flux, B-score; hit rate 1.1% among 310,000; B-score at 10 µM; 20 min; hits give low values; AID 2156, 2009;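 active = fluorescence ratio B-score at most minus 3 library SDs, with starting brightness B-score within 2 library SDs, cut at about -5.5 in these data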
Target sequence (O88943 whole entry, looked up): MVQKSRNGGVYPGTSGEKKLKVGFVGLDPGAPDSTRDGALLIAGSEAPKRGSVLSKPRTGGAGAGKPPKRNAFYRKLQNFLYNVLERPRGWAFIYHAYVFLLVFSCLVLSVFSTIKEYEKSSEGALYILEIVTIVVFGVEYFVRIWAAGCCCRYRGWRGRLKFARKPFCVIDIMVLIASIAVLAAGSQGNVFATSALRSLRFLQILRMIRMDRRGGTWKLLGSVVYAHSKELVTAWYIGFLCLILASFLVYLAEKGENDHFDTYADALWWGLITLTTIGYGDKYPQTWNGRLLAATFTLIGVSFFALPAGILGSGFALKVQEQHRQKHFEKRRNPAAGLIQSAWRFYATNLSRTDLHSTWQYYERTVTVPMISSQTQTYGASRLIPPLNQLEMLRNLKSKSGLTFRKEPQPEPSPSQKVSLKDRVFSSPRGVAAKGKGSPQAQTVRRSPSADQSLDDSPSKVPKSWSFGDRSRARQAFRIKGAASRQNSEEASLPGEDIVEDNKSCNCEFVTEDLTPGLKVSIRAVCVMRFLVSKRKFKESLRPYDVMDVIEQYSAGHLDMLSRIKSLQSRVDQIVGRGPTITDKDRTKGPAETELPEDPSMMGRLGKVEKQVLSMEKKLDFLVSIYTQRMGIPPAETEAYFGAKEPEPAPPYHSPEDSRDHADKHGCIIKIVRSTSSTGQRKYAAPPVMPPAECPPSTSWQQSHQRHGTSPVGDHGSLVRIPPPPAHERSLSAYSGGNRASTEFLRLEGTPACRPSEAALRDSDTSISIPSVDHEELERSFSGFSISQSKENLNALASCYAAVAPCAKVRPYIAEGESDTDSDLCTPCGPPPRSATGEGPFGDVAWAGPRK
KCNQ2 enhance: potentiators of rat KCNQ2 potassium channel; hit rate 0.54% among 310,000; CHO-K1 KCNQ2, FluxOR thallium flux fluorescence; hits give high values; B-score at 10 µM; AID 2239, 2010;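 active = fluorescence ratio B-score at least 3 SD of library B-scores, with initial fluorescence B-score within 3 of them, cut at about 5.3 in these data; same plate scores as AID 2156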;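 also: B-score of peak minus minimum over baseline fluorescence ratio after K+ and Tl+ stimulus; positive B-score means potentiation of KCNQ2 with more thallium influx and brighter signal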
KCNQ2 block conf: rat KCNQ2 potassium channel inhibitors, confirmation, cell-based, thallium flux; shares compounds with KCNQ2 block; KCNQ2-expressing cells, inhibition; hits give low values; activity change, negative = inhibition, % at 10 µM; hit rate 57% among 1,000; AID 493025, 2011;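 also: 0% = vehicle wells and values are ratio percent relative to vehicle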
KCNQ1 spec: human KCNQ1 channel inhibition, counter-screen for KCNQ2 inhibitor project, cell-based, FluxOR thallium flux; KCNQ1-expressing cells, FluxOR thallium flux fluorescence; hits give low values; hit rate 15% among 1,000; AID 493026, 2011; activity change, negative = inhibition, % at 10 µM; shares compounds with KCNQ2 block;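 active = activity change at least 3 SD of negative controls below their mean in both duplicate wells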;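 also: CHO cells stably transfected with KCNQ1 and depolarized by potassium stimulus; peak minus minimum fluorescence over baseline after thallium addition; 0% = vehicle negative control and -100% = blank without thallium stimulus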
CHO parental ctr: thallium flux change in parental CHO cells, counter-screen for KCNQ2 inhibitor project; activity change, % at 10 µM; hit rate 14% among 1,000; hits give low values; shares compounds with KCNQ2 block;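 also: 0% = vehicle negative controls with stimulus buffer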
KCNQ2 inh confirm: rat KCNQ2 channel inhibitors, confirmation, cell-based, automated patch clamp, single concentration. KCNQ2-expressing cells, automated patch clamp current. hit rate 49% among 550. calls only at 10 µM. shares compounds with KCNQ2 block
Numbers without * were called inactive; i = inactive; · = no result shown; + = active, no number. Unless noted, no rule for the calls is given here.

SMILES	KCNQ2 block	KCNQ2 enhance	KCNQ2 block conf	KCNQ1 spec	CHO parental ctr	others
CCCCC(=O)Nc1ccccc1N1CCOCC1	i	1.57	·	·	·
CCc1sc(C(=O)Nc2ccccc2N2CCOCC2)cc1C	-7.34*	-7.34	-18.0%*	i	i
CCOn1c(=O)c(=O)n(OC)c2ccccc21	i	·	·	·	·
CCc1ccc(-n2cccc2/C=C2/C(=N)N3C(=NC2=O)SN=C3S(C)(=O)=O)cc1	-10.4*	-10.4	-39.0%*	-41.0%*	-35.0%*	KCNQ2 inh confirm=i
O=C(CN1CCCCCC1)Nc1ccccc1[N+](=O)[O-]	i	·	·	·	·
C=C1CCN([C@@H](CC(C)C)C(=O)NCc2ccc(Cl)c(Cl)c2)S(=O)(=O)c2ccccc21	i	·	·	·	·
CCOC(=O)N1CCN(C(=O)c2ccc3c(c2)N=C(CC)c2cc(C)ccc2S3)CC1	i	·	·	·	·
CCOc1ccc2oc(C(=O)N3CCN(c4ccccc4OCC)CC3)c(C)c2c1	-9.78*	-9.78	i	i	i
CC(C)(C)c1ccc(OCCNCc2ccccc2)cc1	i	·	·	·	·
COc1ccccc1NC(=O)C(C)OC(=O)Cc1n[nH]c(=O)c2ccccc12 (configuration not stated)	i	0.51	·	·	·
CCOc1ccccc1NC(=O)N1CCC(NC(=O)C2CCCCC2)CC1	i	0.89	·	·	·
C=CCOc1ccc(C2C(C#N)=C(N)N(N(C)C)C3=C2C(=O)CCC3)cc1 (configuration not stated)	i	0.24	·	·	·
Cc1c(S(=O)(=O)N2CCN(c3ccccc3)CC2)c(=O)n(C)c(=O)n1C	i	0.78	·	·	·
Cc1ccccc1N1CCN(C2CCCN(C(=O)CCn3cnnn3)C2)CC1 (configuration not stated)	i	1.24	·	·	·
Cc1ccc(C(=O)C(C)OC(=O)Cc2c[nH]c3ccccc23)cc1 (configuration not stated)	i	·	·	·	·
O=C(CCCc1nc2ccccc2s1)NCc1ccc(F)cc1	i	·	·	·	·
CN(C)S(=O)(=O)c1ccc(N2CCCC2)c(C(=O)NNC(=O)COc2ccccc2F)c1	-8.29*	-8.29	-22.5%*	i	i	KCNQ2 inh confirm=+
O=C(c1ccccc1)c1ccc2nc(-c3ccco3)c(-c3ccco3)nc2c1	-7.7*	-7.7	i	i	i
Cc1ccc(CS/C(Nc2ccccc2C)=C(\C#N)C(=O)NCc2ccco2)c(C)c1	i	·	·	·	·
CCN(c1ccccc1)S(=O)(=O)c1nnc(NC(=O)c2ccccc2OC)s1	i	·	·	·	·
CCc1cc(/C(Cc2ccc3ccccc3n2)=N\O)c(O)cc1O	-12*	-12	-35.0%*	-41.5%*	-27.0%*	KCNQ2 inh confirm=+
CCN1CCc2[nH]c3ccccc3c2C1	i	·	·	·	·
CC(C)N(CCCNC(=O)Cn1c(=O)c2cccn2c2ccccc21)Cc1ccccc1	i	0.11	·	·	·
COc1ccc(-n2c(=O)c3c4c(sc3n(CC(=O)NC3CCCC3)c2=O)CCCC4)c(OC)c1	-6.71*	-6.71	i	i	i
COc1ccccc1NC(=O)COC(=O)/C=C/c1ccccc1[N+](=O)[O-]	i	2.28	·	·	·
SMILES	KCNQ2 block	KCNQ2 enhance	KCNQ2 block conf	KCNQ1 spec	CHO parental ctr	others
O=C(CC(Cc1ccccc1)c1ccco1)NC1CCCCC1 (configuration not stated)	i	·	·	·	·
CCSc1nc2sc3c(c2c(=O)[nH]1)CC(C)(CC)OC3 (configuration not stated)	i	·	·	·	·
O=C(NCC1CC1)Nc1cccs1	i	2.46	·	·	·
COc1ccc(S(=O)(=O)N2CCOCC2)cc1NC(=O)c1cccc2c(=O)c(C)c(-c3ccccc3)oc12	i	0.96	·	·	·
Cc1ccc(Sc2c(C=O)c3ccccc3n2C)cc1	i	0.1	·	·	·
Cc1ccc(-c2cc(C(=O)Nc3cccnc3)c3ccccc3n2)o1	-8.14*	-8.14	i	i	i
Nc1c(Cl)cc(-c2[nH]c3cc(C(=O)NCCO)ccc3c(=O)c2O)cc1Cl	i	·	·	·	·
COc1ccccc1CNC(=O)c1sccc1C	i	·	·	·	·
Cc1ccccc1OCCn1cc(C(=O)C(=O)N2CCOCC2)c2ccccc21	-8.47*	-8.47	-33.0%*	i	i	KCNQ2 inh confirm=+
Cc1ccccc1N1CCN(C2CCCN(C(=O)CCC(F)(F)F)C2)CC1 (configuration not stated)	i	·	·	·	·
Nc1nc(COc2ccccc2C=O)nc(Nc2ccccc2)n1	i	1.74	·	·	·
CN1CCN(C(=O)c2cc3sc4ccccc4c3s2)CC1	i	0.91	·	·	·
CCc1nccn1S(=O)(=O)c1ccccc1[N+](=O)[O-]	i	·	·	·	·
CC1CCN(C(=O)Cn2c(=O)n(Cc3ccc4c(c3)OCO4)c(=O)c3ccccc32)CC1	-7.17*	-7.17	-31.0%*	i	i	KCNQ2 inh confirm=+
O=C(Nc1nc(-c2ccccc2)cs1)C1CCCCN1S(=O)(=O)c1ccc(Cl)cc1 (configuration not stated)	-8.93*	-8.93	i	i	i
Cc1ccc(CC(=O)NCCS(=O)c2ccc(C)cc2)cc1 (configuration not stated)	i	·	·	·	·
COc1ccc(C(C[N+](=O)[O-])c2c(C)[nH]n(-c3ccccc3)c2=O)cc1 (configuration not stated)	-7.05*	-7.05	-26.0%*	i	i	KCNQ2 inh confirm=i
O=C(Oc1c(-c2ccccc2)oc2ccccc2c1=O)c1ccccc1	i	·	·	·	·
O=C(COc1ccccc1)NCc1ccccc1	i	0.27	·	·	·
C=C(C)C1CC=C(C)/C(=N/NC(=O)COc2cccc3ccccc23)C1 (configuration not stated)	-9.24*	-9.24	i	i	i
CCN(Cc1ccccc1)C(c1ccc(C)cc1)c1nnnn1C(C)(C)CC (configuration not stated)	-8.77*	-8.77	-28.0%*	i	i	KCNQ2 inh confirm=i
CC1CN(S(=O)(=O)c2cccc(C(=O)N(CCc3ccccc3)Cc3ccccc3)c2)CC(C)O1 (configuration not stated)	-8.3*	-8.3	-32.5%*	-27.0%*	i	KCNQ2 inh confirm=+
COc1cc(OC)cc(C(=O)NN2CCOCC2)c1	i	1.21	·	·	·
NS(=O)(=O)c1ccc(CNC(=O)c2cccnc2Cl)cc1	i	0.85	·	·	·
CCN(CC)S(=O)(=O)c1ccc(N2CCOCC2)c(NC(=O)COc2ccccc2)c1	-6.78*	-6.78	-31.0%*	i	i	KCNQ2 inh confirm=+
CCN(CC(=O)NCc1cccs1)C(=O)c1ccc(NS(=O)(=O)c2cccc([N+](=O)[O-])c2)cc1	i	·	·	·	·
Cc1c(C)n(C(=O)CSc2nc3ccccc3[nH]2)c2ccccc12	-10.7*	-10.7	-30.0%*	i	i	KCNQ2 inh confirm=i
Cc1cc(Oc2ccc(N)cn2)cc(C)c1Cl	i	0.02	·	·	·
O=C(OCC1OC(n2ncc(=O)[nH]c2=O)C(OC(=O)c2ccccc2)C1OC(=O)c1ccccc1)c1ccccc1 (configuration not stated)	-11.1*	-11.1	-22.5%*	i	i	KCNQ2 inh confirm=i
C=CCN1C(=O)c2ccc(C(=O)N3CCN(S(=O)(=O)c4cccc(F)c4)CC3)cc2C1=O	i	1.72	·	·	·
